# Source: PubChem BioAssay
# HCMV antiviral – qHTS Assay for inhibitors of the human cytomegalovirus (HCMV); 4.5% of 410,000 active; HFF cells, HCMV-luciferase reporter, 72 h; active compounds read low; AID 1259415, 2018; activity change, negative = inhibition, % at 57.5 µM; in the data active = activity change below about -60%; inconclusive = no clear call, values can overlap the other calls; inactive = above about -39%
#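 Cell-based, HFFs, 1000 cells/well, 16 h 37C; cpds in DMSO + HCMV-luc, MOI 1 PFU/cell; 72 h 37C; OneGlo luminescence after 5 min RT; norm. to buffer vs Salinomycin 10uM.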
# AmpC no deterg – qHTS Inhibitors of AmpC Beta-Lactamase (assay without detergent). AID 485341, 2010. AmpC nitrocefin hydrolysis, absorbance 480 nm, 0.0001% Triton. 0.52% of 330,000 active. Potency, µM (doses to about 57.1 µM), without a hit: at the top dose activity change, negative = inhibition, most hits filed as inhibitors. P00811;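 note: potency is the fitted concentration of half-maximal effect; plate controls were no compound for no effect and no enzyme for full effect; nearly all actives have a fitted effect of over 20% in size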
# Target sequence (P00811 whole entry, looked up): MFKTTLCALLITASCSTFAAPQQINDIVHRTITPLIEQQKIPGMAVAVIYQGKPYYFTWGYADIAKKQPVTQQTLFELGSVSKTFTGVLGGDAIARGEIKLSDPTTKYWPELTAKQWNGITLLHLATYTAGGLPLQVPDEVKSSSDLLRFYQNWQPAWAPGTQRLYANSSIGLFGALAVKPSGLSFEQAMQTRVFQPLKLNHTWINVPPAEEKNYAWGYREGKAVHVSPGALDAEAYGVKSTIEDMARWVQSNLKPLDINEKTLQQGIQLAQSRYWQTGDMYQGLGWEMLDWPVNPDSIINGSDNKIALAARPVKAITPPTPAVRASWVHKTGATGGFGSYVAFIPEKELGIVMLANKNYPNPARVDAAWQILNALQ
#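 AmpC (5.3 nM in the dispensed reagent) in 20 mM phosphate pH 7.0 with 0.01% (detergent screen) or 0.0001% Triton X-100 was preincubated with compounds for 15 min at room temperature. Nitrocefin was then added from an 800 uM solution, and hydrolysis was followed at 480 nm.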
# HCV inh – qHTS Assay for Inhibitors of Hepatitis C Virus (HCV). 3.4% of 340,000 active. Potency, µM (doses to about 41.8 µM), without a hit: top-dose activity change, negative = inhibition, most hits filed as inhibitors. Huh7.5.1 HCVcc-Cre infection, luciferase reporter, 44 h; note: potency is the fitted concentration of half-maximal effect
#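 Cells seeded at 1,000/well and cultured 4 h, then compounds added followed by HCVcc-Cre virus (~0.5 moi). After 44 h further culture, luciferase substrate was added, plates held 15 min at room temperature, and luminescence read for 15 sec.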
# AmpC detergent – qHTS Inhibitors of AmpC Beta-Lactamase (assay with detergent); P00811; 0.041% of 370,000 active; AmpC hydrolysis of nitrocefin, absorbance 480 nm, 0.01% Triton; Potency, µM (series often up to 114 µM), for the others: top-dose activity change, negative = inhibition, most hits filed as inhibitors;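 note: potency is the fitted concentration of half-maximal effect; 0% = no-compound wells and -100% = no-enzyme wells; nearly all actives have a fitted effect of over 25% in size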
#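 AmpC (5.3 nM in the dispensed reagent) in 20 mM phosphate pH 7.0 with 0.01% (detergent screen) or 0.0001% Triton X-100 was preincubated with compounds for 15 min at room temperature. Nitrocefin was then added from an 800 uM solution, and hydrolysis was followed at 480 nm.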
# FMDV inh – High Throughput Screening for Foot and Mouth Disease Virus Antivirals | FMDV antiviral cell-based qHTS | Potency, µM (series often up to 57.9 µM), without a hit: at the top dose activity change, negative = inhibition, hits mostly inhibitors | 1.2% of 410,000 active | AID 1159524, 2015; calls by dose curve; tested in HEK293T cells; note: read-out not given here; potency is the fitted concentration of half-maximal effect; nearly all actives have a fitted effect of over 45% in size
# * = called active by the depositor; ? = inconclusive; / = not tested or not shown; [ ] = another dose, or the depositor's remark. Sampled rows, rich in hits. Any-hit rate of the full collection: about 7.3%. Unless noted, calls come from the whole dose curve; as a rule, active = well fitted curve in the direction sought with a large enough effect; inconclusive = small, poorly fitted or top-dose-only effect, or another doubt; inactive = no such curve, though single readings can be large; an effect the other way counts as inactive or inconclusive. Unless noted, % is set by controls: 0 for no effect and ±100 for the full control effect.
SMILES,HCMV antiviral,AmpC no deterg,HCV inh,AmpC detergent,FMDV inh
Cc1ccc(OCC(O)CN2CCC(Cc3ccccc3)CC2)c(C)c1 (stereo not drawn),-77.1*,17.6%,11.2µM*,-5.2%,3.8%
Cc1ccc(S(=O)(=O)N(C)c2ccc(C(=O)N3CCCCC3)cc2)cc1,-29.2,19.1%,?,-3.7%,-29.9%
CCN(CC)CCOC(=O)c1cc(Cl)c(N)cc1OC,-21.5,-17.8%,4.47µM*,-11.5%,-9.3%
O=C(Cn1c(C(=O)OCCO)cc2ccccc21)c1ccccc1,134.4,-17.9%,-7.6%,-9.3%,-3.1%
CC(CCc1ccc(O)cc1)N1CCC(Oc2ccc(C(=O)N3CCCC3)cc2)CC1 (stereo not drawn),-60.3*,-14.8%,-0.6%,-1.5%,-3.8%
COc1ccc(-c2cn3cccnc3n2)cc1NC(=O)Nc1cc(C)ccc1C,-69.4*,124.2%,/,-3.2%,5.3%
O=C(Nc1ccc(Cl)c(S(=O)(=O)N2CCOCC2)c1)c1ccccn1,-16.7,-0.9%,-29.0%,-1.4%,-19.1%
COc1cc(/C=C/[N+](=O)[O-])ccc1O,-103.8*,-43.3%,8.5%,-0.1%,?
CCN(c1cccc(C)c1)S(=O)(=O)c1ccc2c(c1)CCN2C(C)=O,?,60.0%,11.2µM*,-8.0%,?
CCc1nc2cc(C(=O)N3CCC[C@H]3C(=O)OC)cc(NC(=O)c3ccccc3OC)c2n1C,/,/,/,/,-1.1%
Cc1ccc(NC(=O)/C=C/c2ccc(S(=O)(=O)N3CCOCC3)cc2)cc1S(=O)(=O)N(C)C,-74.4*,/,?,/,35.5µM*
COc1ccc(N2CCN(CCCNC(=O)c3cc(Nc4ccc(OC)cc4OC)nc4ccccc34)CC2)cc1,-38.3,/,/,1.9%,22.4µM*
Cc1nc(NCc2ccco2)c2c3c(sc2n1)CCC3,-70.3*,-18.3%,-15.1%,-2.9%,?
O=c1ccnc(Nc2ccc([N+](=O)[O-])cc2)[nH]1,-71.4*,/,-20.1%,/,-6.9%
CCN1CCN(c2cc(C(C)C)nc3c(-c4ccccc4)c(C)nn23)CC1,-92.7*,142.5%,-89.2%,-9.1%,-20.3%
CCOc1cc(/C=C\[N+](=O)[O-])ccc1OCC(=O)N1CCOCC1,-92.4*,55.6%,?,2.9%,8.91µM*
NS(=O)(=O)c1ccc(NC(=O)CSc2nnc(NC3CC3)s2)cc1,-26.7,-17.2%,5.4%,-15.7%,-0.9%
CC(=O)c1ccc(C(=O)N2CCCC(CO)(Cc3ccccc3C)C2)s1 (stereo not drawn),61.1,38.3%,27.4%,-4.5%,4.7%
Cc1ccc(CNC(=O)O[C@H]2CC[C@@]34CCCN3C(=O)CCC[C@H]4[C@H]2Cc2ccccc2)cc1,-0.5,/,/,/,/
CC(C)Nc1nc(NC(C)C)nc(N(C)N)n1,13.6,-35.2%,5.62µM*,-0.3%,-7.8%
COc1ccc(Nc2nc(C)c3ccccc3n2)cc1,54.3,-16.4%,?,-7.7%,32.9%
COC(=O)C(CC(C)C)N(Cc1ccc(Br)cc1)S(=O)(=O)CCl (stereo not drawn),-0.8,/,/,/,/
O=C(/C=C/Nc1ccc(Br)cc1F)c1ccco1,-36.8,-11.5%[2.29 µM],-5.9%,-12.4%,10µM*
C=CC(C)(C)c1c2occc2c(O)c2ccc(=O)oc12,49.9,-38.5%,-9.1%,/,?
CC(=O)Nc1ccc(-c2csc(NC(=O)c3ccc(C)o3)n2)cc1,38.8,-21.3%,-17.1%,0.1%,0.0%
Cc1ccc(S(=O)(=O)N2CCOCC2)cc1NC(=O)COC(=O)c1ccc(Br)cc1,-39.5,105.0%,18.6%,/,2.7%
COc1ccc(-c2nc3cc(C)ccc3cc2CN(C(=O)c2ccc(C)s2)C2CC2)cc1OC,/,/,/,/,-14.0%
O=S(=O)(c1cccs1)N1CCN(CC(O)COc2cc(Cl)ccc2Cl)CC1 (stereo not drawn),-60.9*,16.9%,?,-2.5%,?
CS(=O)c1ccccc1-c1nc(-c2ccc([N+](=O)[O-])cc2)no1 (stereo not drawn),45.5,/,35.2%,/,11.3%
CNc1nc(-c2ccc3c(c2)CCN3C(=O)c2cccc(F)c2)cs1,-9.7,-20.1%,11.2µM*,-4.9%,-22.4%
